Test results as given in PubChem BioAssay AID436 (Emory University Molecular Libraries Screening Center, 2006).
Screen size: about 72,000 compounds; about 350 (0.49%) were called active. Many of the other results were omitted from the sample, so actives are more common in it than they were. A number with no mark means an inactive call.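 The calls were made as follows: active = activity remaining at or below 50% of control, provided the compound also passes the data quality filters; inactive = the rest, including low values that fail the filters.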

Target: Ubiquitin carboxyl-terminal hydrolase BAP1 (Homo sapiens) (UniProt Q92560)
Sequence (Q92560 whole entry, looked up): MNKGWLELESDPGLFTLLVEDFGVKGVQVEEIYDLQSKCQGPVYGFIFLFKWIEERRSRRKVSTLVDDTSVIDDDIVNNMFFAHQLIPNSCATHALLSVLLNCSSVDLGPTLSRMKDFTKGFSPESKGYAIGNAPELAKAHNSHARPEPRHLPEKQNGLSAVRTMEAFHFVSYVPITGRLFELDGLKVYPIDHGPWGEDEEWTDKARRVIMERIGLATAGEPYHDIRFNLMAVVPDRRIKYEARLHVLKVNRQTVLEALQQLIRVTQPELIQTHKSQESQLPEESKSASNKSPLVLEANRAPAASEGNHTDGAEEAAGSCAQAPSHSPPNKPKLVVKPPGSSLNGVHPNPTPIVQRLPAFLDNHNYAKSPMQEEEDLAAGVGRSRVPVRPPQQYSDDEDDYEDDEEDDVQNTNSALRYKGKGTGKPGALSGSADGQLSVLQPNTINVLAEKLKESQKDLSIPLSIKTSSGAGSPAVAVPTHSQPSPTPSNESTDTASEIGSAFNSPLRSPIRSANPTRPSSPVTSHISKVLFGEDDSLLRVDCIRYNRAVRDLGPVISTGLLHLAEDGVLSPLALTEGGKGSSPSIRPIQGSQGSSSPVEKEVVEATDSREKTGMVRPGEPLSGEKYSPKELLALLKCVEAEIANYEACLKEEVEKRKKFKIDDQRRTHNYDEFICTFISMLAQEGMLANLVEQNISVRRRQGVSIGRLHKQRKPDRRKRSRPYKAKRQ
Test: BAP1 ubiquitin hydrolase activity blockers – biochemical, Ub-AMC fluorescence, kinetic, primary screen (AID 436);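 also: 100% = DMSO wells rate and 0% = substrate alone blank rate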
Settings: recombinant BAP1, Ub-AMC hydrolysis fluorescence kinetic; at 20 µM; active compounds read low

SMILES	activity remaining (% of control)
CCOC(=O)C1C(=O)C=C(C=Cc2cccs2)CC1c1ccccc1 (stereo not given)	107%
Cc1ccc(S(=O)(=O)Nc2cccc(F)c2)cc1C(=O)O	98.5%
COc1ccc(NC(=O)c2sc(-c3ccccc3)nc2C)cc1	117%
CC(=O)NC(=O)c1cc2cc(Cl)ccc2oc1=Nc1ccc(C#N)cc1	84.2%
O=c1[nH]nc(SCc2ccc(Cl)cc2)c(=O)[nH]1	64.4%
O=C1C2C3C=CC(O3)C2C(=O)N1c1ccc(Br)cc1[N+](=O)[O-] (stereo not given)	77.6%
O=C(Nc1cccnc1)c1ccc(Cl)c([N+](=O)[O-])c1	66%
Nc1nnc(-c2ccccc2SCc2ccc(F)cc2)s1	68.2%
Cc1cc(=O)oc2cc(OC(=O)c3ccc([N+](=O)[O-])cc3Cl)ccc12	479%
COc1cc(-c2nnc(SCC(=O)c3ccc(Cl)cc3)o2)cc(OC)c1OC	135%
O=C(Cc1cccc2ccccc12)Nc1ccccc1-c1nc2ccccc2s1	75.2%
COc1ccc(C(=O)Nc2cccc(C)n2)cc1[N+](=O)[O-]	80.8%
Cc1nnc2sc(-c3ccco3)nn12	63.2%
Cc1nc(-c2ccc(NC(=O)c3cccc(Br)c3)cc2)cs1	162%
CC1=C(C(=O)OCCc2ccccc2)C(c2ccc([N+](=O)[O-])cc2)NC(=O)N1C (stereo not given)	72.8%
O=C(Nc1ccc(-c2nc3ccccc3o2)cc1)c1ccc(S(=O)(=O)N2CCCCC2)cc1	288%
CCOC(=O)C(C(=O)OCC)n1ccc(=O)[nH]c1=O	71.2%
NC(=O)c1c(NC(=O)CCCCCN2C(=O)c3ccccc3C2=O)sc2c1CCC2	140%
CC(C)C(O)(c1ccccc1)c1cc[n+](C)cc1 (stereo not given)	229%
CC(C)C(=O)Nc1c2c(nn1-c1ccc(Cl)cc1)CSC2	73.6%
Cn1c(=N)n(CC(=O)c2ccco2)c2ccccc21	76.8%
Cc1ccccc1C(=O)Nc1ccc(C(=O)Nc2cccc(C(F)(F)F)c2)cc1	194%

SMILES	activity remaining (% of control)
O=C(Nc1nnc(CCS(=O)(=O)c2ccc3ccccc3c2)s1)c1ccc(F)cc1	64.8%
CCc1ccc2oc(-c3cccc(NC(=O)c4ccccc4Br)c3)nc2c1	56.4%
O=C1NCCCC1C1=NC(CO)(CO)CO1 (stereo not given)	82.8%
O=C(NCc1ccccc1)c1nn2c(C(F)(F)F)cc(-c3ccccc3)nc2c1Br	70%
N#Cc1c(/N=C/N2CCCC2)oc(-c2ccccc2)c1-c1ccccc1	41.5% (active)
COc1ccc(Cn2c(NCCO)nc3c2c(=O)n(C)c(=O)n3C)cc1	103%
O=c1[nH]c2cc(Cl)ccc2c(-c2ccccc2)c1Sc1ncn[nH]1	98.9%
CC1=C(C(=O)OCc2ccccc2)C(c2ccccc2I)NC(=O)N1C (stereo not given)	104%
O=C(CSc1nc2sc3c(c2c(=O)[nH]1)CCCC3)NCc1ccccn1	170%
O=C1c2ccccc2-c2onc3c(N4CCCC4)ccc1c23	60.4%
CCN(CC)c1ccc2cc(-c3nc4ccc(Cl)cc4[nH]3)c(=O)oc2c1	278%
COC(=O)C1=C(C)NC2=C(C(=O)CC(C)(C)C2)C1c1cccc(O)c1 (stereo not given)	58.1%
CC(=O)c1cccc(S(=O)(=O)N2CCC(n3nnc4cc(F)ccc43)CC2)c1	84.8%
Cn1c(=N)n(CC(O)c2cccs2)c2ccccc21 (stereo not given)	85.6%
CCCCOC(=O)C1=C(C)NC2=C(C(=O)CCC2)C1c1ccc(OCC)c(OC)c1 (stereo not given)	72.5%
CCOC(=O)C(=O)N1c2ccccc2C(C)(c2ccccc2)CC1(C)C (stereo not given)	108%
O=C(O)CCC(=O)Nc1ccc([N+](=O)[O-])cc1	64.9%
Brc1ccc(-c2nc3ccccc3nc2-c2ccccc2)cc1	66.2%
CC(C)(C)C(=O)Nc1ccc(C(=O)Nc2nccs2)cc1	63.4%
Cc1cc(C)nc(NS(=O)(=O)c2ccc(NC(=O)c3ccc(F)cc3)cc2)n1	67.2%
COc1ccc(C(=O)Nc2nc3c(ccc4ccccc43)s2)c(OC)c1	480%
N#CCSc1nc2ccccc2c(=O)n1-c1ccccc1	109%

SMILES	activity remaining (% of control)
Clc1ccc2[nH]c3ccccc3c2c1	65%
CC(C)(C)C(=O)Nc1ccc(C(=O)Nc2ccc(Sc3ccc([N+](=O)[O-])cc3)cc2)cc1	57.4%
O=c1c2ccccc2nc(CSc2nnnn2-c2ccccc2)n1-c1ccccc1	37.5% (active)
Cc1cccc(C(C)C)c1NC(=O)c1ccco1	233%
COc1ccc(NC(=O)c2cc3ccccc3oc2=O)cc1Cl	75.5%
COc1cc(C(=O)Nc2ccc(Cl)cc2[N+](=O)[O-])cc(OC)c1OC	87.7%
CCOC(=O)c1c(NC(=O)c2cc3ccccc3oc2=O)sc(C(=O)CC)c1C	49.7%
Cc1ccc(C=Cc2ccncc2)cc1	139%
Cc1ccc2cccc(NC(=O)C34CC5CC(CC(C5)C3)C4)c2n1	149%
CCCOC(=O)c1ccc(NC(=O)c2ccc(OC)cc2)cc1	167%
O=C(Oc1ccc2ccccc2c1Br)c1ccncc1	56.6%
CC1=C(C(=O)OC(C)C)C(c2ccc(O)c([N+](=O)[O-])c2)C2=C(CCCC2=O)N1 (stereo not given)	90.5%
CCOC(=O)c1c(C)oc2ccc(N(C(=O)c3ccccc3)S(=O)(=O)c3ccc(Cl)c([N+](=O)[O-])c3)cc12	71%
S=c1[nH]nc(COc2ccccc2)o1	52.5%
CNc1nonc1C(=O)O	154%
Cc1cc(O)c2c(=O)c(-c3csc(C)n3)c(C(F)(F)F)oc2c1	130%
COc1ccc(C2C(N3C(=O)c4cccc([N+](=O)[O-])c4C3=O)C(=O)N2c2ccc(C)c(C)c2)cc1OC (stereo not given)	85.8%
COc1ccc(-c2nc3cc(C)ccc3o2)cc1N=Cc1cccc(OC)c1O	160%
Cn1c(C(C)(O)C(O)(c2ccccc2)c2ccccc2)nc2ccccc21 (stereo not given)	90.5%
COc1cccc(NC(=O)c2ccc(N(Cc3ccccc3)S(C)(=O)=O)cc2)c1	89.5%
Fc1ccc(-c2ccc(-c3nn4c(-c5ccco5)nnc4s3)o2)cc1	49.1% (active)
